Results as given in PubChem BioAssay (NCI).
Compounds without any hit were thinned out: in the full panel of roughly 83,000, 20% have a hit.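 96-well plates, one dose, 48 hours. Percent growth reported; active if below 10.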 Unmarked numbers belong to inactive results. The source made the active and inactive calls.

Key:
Assay in all cases: NCI-60 one-dose screen, 48 h (100 = growth as untreated, 0 = no growth, -100 = all killed)
DU-145 prostate = conditions: 10 µM unless noted
K-562 leukemia = conditions: 10 µM unless noted
MALME-3M melanoma = conditions: 10 µM unless noted
MDA-MB-231 breast = conditions: 10 µM unless noted
RXF 393 renal = conditions: 10 µM unless noted
SF-268 CNS = conditions: 10 µM unless noted
SF-295 CNS = conditions: 10 µM unless noted
SF-539 CNS = conditions: 10 µM unless noted
UACC-257 melanoma = conditions: 10 µM unless noted
M14 melanoma = conditions: 10 µM unless noted
HCT-15 colon = conditions: 10 µM unless noted
HT29 colon = conditions: 10 µM unless noted
SNB-75 CNS = conditions: 10 µM unless noted
U251 CNS = conditions: 10 µM unless noted
PC-3 prostate = conditions: 10 µM unless noted
SK-MEL-5 melanoma = conditions: 10 µM unless noted
UACC-62 melanoma = conditions: 10 µM unless noted
LOX IMVI melanoma = conditions: 10 µM
SK-MEL-28 melanoma = conditions: 10 µM unless noted

| Compound | growth (DU-145 prostate) | growth (K-562 leukemia) | growth (MALME-3M melanoma) | growth (MDA-MB-231 breast) | growth (RXF 393 renal) | growth (SF-268 CNS) | growth (SF-295 CNS) | growth (SF-539 CNS) | growth (UACC-257 melanoma) | growth (M14 melanoma) | growth (HCT-15 colon) | growth (HT29 colon) | growth (SNB-75 CNS) | growth (U251 CNS) | growth (PC-3 prostate) | growth (SK-MEL-5 melanoma) | growth (UACC-62 melanoma) | growth (LOX IMVI melanoma) | growth (SK-MEL-28 melanoma) |
| --- | --- | --- | --- | --- | --- | --- | --- | --- | --- | --- | --- | --- | --- | --- | --- | --- | --- | --- | --- |
| CN(C)c1nc(NCCNS(=O)(=O)c2ccc(C(=O)/C=C/c3ccc(C(F)(F)F)cc3)cc2)nc(Nc2ccc(F)cc2)n1 | 6.99% (active) | -1.07% (active) | -2.41% (active) | -74.2% (active) | -81.4% (active) | 21.6% | -14.6% (active) | -97.5% (active) | 23.7% | -48.3% (active) | -92.5% (active) | -94% (active) | 54.6% | -99.2% (active) | -33.5% (active) | 16.2% | -5.71% (active) | -100% (active) | -80% (active) |
| CCCCSc1nc(NCCc2c[nH]c3ccccc23)c(C#N)c(-c2ccc(OC)cc2)n1 | 68.4% | 22.4% | 93.4% | 36.9% | -2.63% (active) | 56% | 43.4% | 54.4% | 94.8% | 70.1% | 24.9% | 25.1% | 65.4% | 55.2% | 23.2% | 46.2% | 71.2% | 37.7% | 75.8% |
| O=C(CN1C(=O)/C(=C/c2ccccc2F)SC1=S)N1CCOCC1 | 56.3% | 19.2% | 51.8% | 92% | 71.8% | 99.1% | 108% | 82.3% | 89.6% | 79.4% | 29.4% | 87.1% | 106% | 91.8% | 95.1% | 93.9% | 76.2% | 38% | 86.4% |
| O=C1CCCc2cc(OCC(=O)N3CCCCC3)ccc2N1 | 122% | 106% | 102% | 105% | 110% | 108% | 99% | 101% | 111% | 116% | 105% | 127% | 101% | 107% | 109% | 104% | 105% | 97.1% | 119% |
| CCN(CC)c1ccnc(CNCCSC(c2ccccc2)(c2ccccc2)c2ccc(C)cc2)c1 | -59.7% (active) | -45.1% (active) | -93.1% (active) | -97.7% (active) | -87.5% (active) | -55.8% (active) | -97% (active) | -97.5% (active) | -90.1% (active) | -87.2% (active) | -92.4% (active) | -80.5% (active) | -51.2% (active) | -93% (active) | -76.6% (active) | -99.6% (active) | -96.2% (active) | -99.6% (active) | -97.5% (active) |
| Cc1ccc(-n2c(-c3cc4ccccc4nc3Cl)noc2=O)cc1 | 105% | 30.6% | 93.3% | 63.6% | 92.4% | 86.7% | 76.1% | 84% | 95% | 72.7% | 39.1% | 110% | 40.1% | 83.7% | 75.5% | 66.1% | 56% | 85.1% | 97.1% |
| O=C(NN1C(=O)/C(=C/C=C/c2ccc([N+](=O)[O-])o2)SC1=S)c1ccccc1O | -100% (active) | 7.19% (active) | -95% (active) | -93.1% (active) | -94.5% (active) | -81.4% (active) | -48.2% (active) | -100% (active) | -85% (active) | -81.3% (active) | -80.3% (active) | -72.2% (active) | -61.8% (active) | -99.5% (active) | -6.66% (active) | -100% (active) | -93.7% (active) | -91.6% (active) | -94.6% (active) |
| COc1ccc(-c2ccnc(SCc3cc4cc(Cl)ccc4[nH]c3=O)n2)cc1 | 35.6% | 79.1% | 27.9% | 26.9% | -10.7% (active) | 0.935% (active) | 26.5% | 46.2% | 72.1% | 73.8% | 80.8% | 84.7% | -7.9% (active) | 0.922% (active) | 29.6% | 37.4% | 42.5% | 80.9% | 64.3% |
| O=c1[nH]c2ccccc2cc1CSc1nccc(-c2ccc3ccccc3c2)n1 | 81% | 10.1% | 86.3% | 58.2% | 59.1% | 85.4% | 70.8% | 71.2% | 99.3% | 56.1% | 29% | 44.3% | 86.6% | 65.2% | 50% | 57.2% | 60.9% | 67.1% | 86.3% |
| COc1ccc(N2N=C(c3ccc4c(c3)OCO4)CC2c2cccc(NC(=O)CCCNS(=O)(=O)c3ccc(F)cc3)c2)cc1 (centres undefined) | 80.3% | 35.5% | 77.6% | 50.2% | 66.9% | 52.8% | 49.2% | 74.9% | 75.7% | 49.5% | 57.8% | 61.3% | 50.6% | 59.2% | 42.5% | 48% | 66.4% | 66.4% | 75.4% |
| Nc1cccc(SCc2cc3ccccc3[nH]c2=O)c1 | 58.7% | 9.64% (active) | 72% | 57.2% | 81.5% | 47.7% | 19.3% | 59.9% | 48.5% | 20.5% | 43.3% | 65.7% | 83.1% | 64.1% | 63% | -4.45% (active) | 4.09% (active) | 9.48% (active) | 61.6% |
| CC1(C)CC[C@]2(C(=O)Nc3ccccc3)CC[C@]3(C)C(=CCC4[C@@]5(C)C[C@@H](O)[C@H](O)[C@@](C)(CO)C5CC[C@]43C)C2C1 (some centres undefined) | 76.8% | 33.3% | 73.9% | 53.5% | 17.6% | 61.2% | 50.4% | 63% | 65.6% | 56.1% | 42.5% | 22.1% | 85.5% | 51.1% | 20.4% | 20.2% | 57.5% | 53.1% | 70.6% |
| CC1(C)CC[C@]2(C(=O)Nc3ccc(Br)cc3)CC[C@]3(C)C(=CCC4[C@@]5(C)C[C@@H](O)[C@H](O)[C@@](C)(CO)C5CC[C@]43C)C2C1 (some centres undefined) | 21.5% | 5.08% (active) | 33.2% | -43.3% (active) | -64.5% (active) | 43.8% | -13.3% (active) | -5.36% (active) | 11.1% | 31.9% | -13% (active) | -60.9% (active) | 57.8% | -18.9% (active) | -13.8% (active) | -94.4% (active) | 8.99% (active) | -86.7% (active) | 32.1% |
| CCC(C)(C)c1ccc(OCCCCCCN2CCN(c3ccncc3)CC2)cc1 | 35.5% | -24.8% (active) | -94.7% (active) | -77.6% (active) | -62.5% (active) | 50.5% | -78% (active) | -72.4% (active) | 18.4% | -68.7% (active) | -55.5% (active) | -39.8% (active) | 69.6% | -45.7% (active) | -4.93% (active) | -99.2% (active) | -48% (active) | -96.8% (active) | -18.9% (active) |
| CCS(=O)(=O)N1CCCC(C(=O)Nc2nc3ccc(NC(=O)c4ccc(F)c(OC)c4F)cc3s2)C1 (centres undefined) | 77.2% | 38.6% | 67.9% | 81.7% | 26.9% | 68.5% | 48.8% | 57.6% | 37.4% | 78.5% | 51% | 69.2% | 62.5% | 65.9% | 50.6% | -7.02% (active) | 58.2% | 67.6% | 78.6% |
| Cc1cc(=O)oc2cc(OCCOc3ccc(/C=C/C(=O)Nc4ccccc4N)cc3)ccc12 | 35.9% | 21.1% | 48.6% | -16.1% (active) | 31% | 27.9% | 30.6% | 18.9% | 30.3% | 54.2% | 39.7% | 30.5% | 36.6% | 30.7% | 32.1% | -87.6% (active) | 33.2% | -73.2% (active) | 39.9% |
